Laboratory results reported in PubChem BioAssay AID1159580 (chemical genetic matrix, 2015).
Hit rate of the full screen: of about 5,500 compounds, about 2,000 (36%) were called active. Not shown: some 18% with an inconclusive outcome. No stated cut-off is given here; in the data, active means normalized growth mostly below about 0.91 (no sharp cut-off); inconclusive means no clear call, values can overlap the other calls; inactive means mostly above about 0.92. The list shows a part of the results.

Assay: chemical genetic growth profiling, strain panel (AID 1159580);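 further: tested at 20 µM; growth read once vehicle control cultures reached saturation at 30 °C; 1 = growth at the plate median or of vehicle wells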
Conditions: S. cerevisiae deletion strains, growth OD

Measured: normalized growth

Oc1ccc2c3c1O[C@H]1c4[nH]c5c(c4C[C@@]4(O)[C@@H](C2)N(CC2CC2)CC[C@]314)C[C@@]1(O)[C@H]2Cc3ccc(O)c4c3[C@@]1(CCN2CC1CC1)[C@H]5O4
inactive: locus YAL013W, strain DEP1, stronger effect = lower value 0.969 | locus YAL040C, strain CLN3, stronger effect = lower value 1 | locus YCL061C, strain MRC1 (second series), stronger effect = lower value 0.962 | locus YDR363W, strain ESC2, stronger effect = lower value 1.02 | locus YER002W, strain NOP16, stronger effect = lower value 0.996 | locus YGR078C, strain PAC10, stronger effect = lower value 0.986 | locus YMR263W, strain SAP30, stronger effect = lower value 0.982 | locus YMR307W, strain GAS1, stronger effect = lower value 1.03 | locus YNL175C, strain NOP13, stronger effect = lower value 1 | locus YNL197C, strain WHI3, stronger effect = lower value 0.978 | locus YNL224C, strain SQS1, stronger effect = lower value 1 | locus YNL322C, strain KRE1, stronger effect = lower value 0.958 | locus YOR083W, strain WHI5 (second series), stronger effect = lower value 1.01 | locus YPL241C, strain CIN2, stronger effect = lower value 0.968
